Experimental data reported in ChEMBL document CHEMBL1157539, “Thousands of chemical starting points for antimalarial lead identification” (Nature, 2010).

Assays:
Assay type in all cases: functional
[1] = tested on: Plasmodium falciparum; experiment: GSK_TCMDC: Inhibition of Plasmodium falciparum 3D7 in whole red blood cells, using parasite LDH activity as an index of growth. Test compounds present at 2uM
[2] = tested on: Plasmodium falciparum; experiment: GSK_TCMDC: Inhibition of Plasmodium falciparum Dd2 in whole red blood cells, using parasite LDH activity as an index of growth. Test compounds present at 2uM
[3] = tested on: HepG2; experiment: GSK_TCMDC: Percent inhibition of human HepG2 cell line. Test compounds present at 10uM.

Cc1cccc2nc(-c3ccc(-c4ccc(CN5CCC(C(N)=O)CC5)cc4)s3)[nH]c12.O=C(O)C(F)(F)F
Inhibition [1]: 97% | Inhibition [2]: 51% | Inhibition [3]: 4%

CCOc1cc(C(=O)NCCCN2CCCCC2C)ccc1-c1nc2cc(Cl)ccc2[nH]1 (stereo not given)
Inhibition [1]: 89% | Inhibition [2]: 0% | Inhibition [3]: 2%

COc1ccc(CCN(C)CCCN2CCC(NC(=O)c3cccc4c(=O)c5ccccc5sc34)CC2)cc1OC.O=C(O)C(=O)O
Inhibition [1]: 97% | Inhibition [2]: 79% | Inhibition [3]: 67%

Cn1nc(C(F)(F)F)c(-c2ccc(F)cc2)c1NC(=O)Nc1ccc(F)cc1
Inhibition [1]: 100% | Inhibition [2]: 99% | Inhibition [3]: 5%

O=C(/C=C/c1ccc(Cl)c(Cl)c1)NC1CCC(CN2CCC(c3nc4ccccc4s3)CC2)CC1 (stereo not given)
Inhibition [1]: 87% | Inhibition [2]: 32% | Inhibition [3]: 50%

CC(Nc1nc(Nc2ccc(F)cc2)nc(SCC(N)=O)n1)c1ccccc1 (stereo not given)
Inhibition [1]: 90% | Inhibition [2]: 87% | Inhibition [3]: 14%

CNS(=O)(=O)CCNCc1ccc(-c2ccc3ncnc(Nc4ccc(OCc5ccccc5)cc4)c3c2)o1
Inhibition [1]: 100% | Inhibition [2]: 26% | Inhibition [3]: 19%

O=C(Nc1ccccc1)c1ccc(N2CCC(COc3cccc(C(F)(F)F)c3)CC2)nc1
Inhibition [1]: 96% | Inhibition [2]: 83% | Inhibition [3]: 11%

Cc1ccc(NC(=O)Nc2ccc(I)c(OCCN(C)C)c2)cc1Cl
Inhibition [1]: 98% | Inhibition [2]: 22% | Inhibition [3]: 11%

COc1cc2c(cc1C(F)(F)F)N(C(=O)Nc1cc(F)cc(-c3cncnc3)c1)CC2
Inhibition [1]: 97% | Inhibition [2]: 52% | Inhibition [3]: 15%

Cc1ccc(Cc2c(N)nc3nc(N)nc(N)c3c2C)cc1.Cl
Inhibition [1]: 95% | Inhibition [2]: 8% | Inhibition [3]: 59%

Cc1nc(NC2=NCN(CCCN3CCOCC3)CN2)nc2c(C)cccc12
Inhibition [1]: 89% | Inhibition [2]: 62% | Inhibition [3]: 17%

CCOC(=O)N[C@@H]1CN[C@@H](C#Cc2cc3c(Nc4ccc(OCc5cccc(F)c5)c(Cl)c4)ncnc3s2)C1
Inhibition [1]: 86% | Inhibition [2]: 13% | Inhibition [3]: 8%

COCCSc1nc2scc(C)c2c(=O)n1Cc1cccc(OC)c1
Inhibition [1]: 92% | Inhibition [2]: 33% | Inhibition [3]: 0%

Cc1cccc2nc(-c3ccc(-c4ccc(CNCc5cccc(N)c5)cc4)cc3)[nH]c12.O=C(O)C(F)(F)F
Inhibition [1]: 100% | Inhibition [2]: 84% | Inhibition [3]: 12%

O=C(NC1CC1)c1ccc(N2CCOc3ccc(Cl)cc32)s1
Inhibition [1]: 94% | Inhibition [2]: 73% | Inhibition [3]: 8%

Cc1onc(-c2c(F)cccc2Cl)c1C(=O)Nc1ccccc1I
Inhibition [1]: 99% | Inhibition [2]: 52% | Inhibition [3]: 0%

O=C(/C=C/c1ccc(Cl)c(Cl)c1)NCCCCCN1CCC(NC(=O)NC2CCCCCC2)CC1
Inhibition [1]: 99% | Inhibition [2]: 41% | Inhibition [3]: 15%

Cc1ccc(O)cc1Nc1ccnc2cc(-c3cccc(CNCCS(C)(=O)=O)c3)ccc12
Inhibition [1]: 99% | Inhibition [2]: 100% | Inhibition [3]: 9%

Cc1cccc2nc(-c3ccc(-c4ccc(NC(=O)Nc5ccc(Cl)c(Cl)c5)cc4)s3)[nH]c12
Inhibition [1]: 100% | Inhibition [2]: 100% | Inhibition [3]: 100%

O.O=C1C([N+](=O)[O-])=C(O)c2c(F)cccc21
Inhibition [1]: 95% | Inhibition [2]: 13% | Inhibition [3]: 9%

Cl.O=C(C=Cc1ccc(F)cc1)NC1CCC(CCN2CCc3ccc(-c4cnccn4)cc3CC2)CC1 (stereo not given)
Inhibition [1]: 99% | Inhibition [2]: 65% | Inhibition [3]: 32%

Cc1c(-c2cccc(C(C)(C)NCCCN3CCCCC3)c2)cnc(N)c1C.Cl
Inhibition [1]: 95% | Inhibition [2]: 2% | Inhibition [3]: 5%

Cc1cc(NCCc2ccccc2)nc(NC(=N)Nc2cccc(F)c2)n1
Inhibition [1]: 91% | Inhibition [2]: 0% | Inhibition [3]: 0%

Oc1ccc(Cl)cc1Nc1nc(C(F)(F)F)nc2ccccc12
Inhibition [1]: 86% | Inhibition [2]: 63% | Inhibition [3]: 16%

CC(C)(O)CC(C)(C)c1cc(Cl)ccc1O
Inhibition [1]: 96% | Inhibition [2]: 1% | Inhibition [3]: 5%

CCCCCC(NCCCC)c1ccc(OCCOc2ccc(C(CCCCC)NCCCC)cc2)cc1.Cl (stereo not given)
Inhibition [1]: 88% | Inhibition [2]: 96% | Inhibition [3]: 99%

O=C(Nc1cccnc1)c1ccc(-c2cc3ccncc3cc2OC2CCNCC2)s1
Inhibition [1]: 97% | Inhibition [2]: 12% | Inhibition [3]: 0%

FC(F)(F)c1cccc(Nc2nc(-c3ccccc3)nc3ncccc23)c1
Inhibition [1]: 97% | Inhibition [2]: 97% | Inhibition [3]: 17%

c1ccc2[nH]c(-c3ccc(-c4ccc(CN5CCC(N6CCCCC6)CC5)cc4)s3)nc2c1
Inhibition [1]: 99% | Inhibition [2]: 100% | Inhibition [3]: 26%

O=C(Nc1ccc2c(c1)CCN2C1CCN(Cc2ccc(C(F)(F)F)cc2F)C1)c1ccco1 (stereo not given)
Inhibition [1]: 91% | Inhibition [2]: 94% | Inhibition [3]: 9%

O=C(O)C(F)(F)F.O=S(=O)(/C=C/c1ccccc1)N(Cc1ccc(-c2ccc(CNCCc3ccccc3)cc2)cc1)CC1CCCCN1 (stereo not given)
Inhibition [1]: 100% | Inhibition [2]: 96% | Inhibition [3]: 99%

CC(C)(C)c1cc(C(=O)N2CCN(c3cnccn3)CC2)n(Cc2ccccc2)n1
Inhibition [1]: 92% | Inhibition [2]: 33% | Inhibition [3]: 0%

CNC(=O)c1ccccc1Nc1nc(Nc2ccc(N3CCOCC3)cc2)ncc1Cl.Cl
Inhibition [1]: 97% | Inhibition [2]: 97% | Inhibition [3]: 75%

Cc1cccc2nc(-c3cccc(-c4ccc(CN5CCN(CCO)CC5)cc4)c3)[nH]c12.O=C(O)C(F)(F)F
Inhibition [1]: 100% | Inhibition [2]: 63% | Inhibition [3]: 12%

Nc1c2ccccc2nc2cc(Cl)ccc12
Inhibition [1]: 100% | Inhibition [2]: 86% | Inhibition [3]: 24%

Cc1noc(C)c1-c1ccc2c(Nc3ccccc3C(C)(C)C)c(C(=O)NC3CCCC3)cnc2c1.Cl
Inhibition [1]: 93% | Inhibition [2]: 79% | Inhibition [3]: 27%

CC(C)(C)OC(=O)N(Cc1cc(-n2nnnc2C(F)(F)F)ccc1O)[C@H]1CCCN(C(=O)OC(C)(C)C)[C@H]1c1ccccc1
Inhibition [1]: 98% | Inhibition [2]: 66% | Inhibition [3]: 14%

CCCCCCN1CCCN(Cc2ccc(C(=O)Nc3ccc(CCC)cc3)cc2)CC1.O=C(O)C(F)(F)F
Inhibition [1]: 92% | Inhibition [2]: 56% | Inhibition [3]: 45%

O=C(Nc1ccc(Cl)cc1)Nc1cccc(-c2cccc(-c3nc4ccccc4[nH]3)c2)c1
Inhibition [1]: 100% | Inhibition [2]: 56% | Inhibition [3]: 70%

CN1CCC(NCc2ccc(-c3ccc(S(=O)(=O)NC4CCC4)s3)cc2)CC1.O=C(O)C(F)(F)F
Inhibition [1]: 92% | Inhibition [2]: 31% | Inhibition [3]: 31%

CCOC(=O)CCCCOc1c(OC)cc(Cc2cnc(N)nc2N)cc1OC
Inhibition [1]: 95% | Inhibition [2]: 0% | Inhibition [3]: 0%

Cc1ccc(O)cc1Nc1ccnc2cc(-c3ccccn3)ccc12.Cl [GW440139A]
Inhibition [1]: 97% | Inhibition [2]: 98% | Inhibition [3]: 6%

CCCC1CCNC(C(O)c2ccnc3ccc(OC)cc23)C1.Cl (stereo not given)
Inhibition [1]: 98% | Inhibition [2]: 78% | Inhibition [3]: 0%

COc1cccc(CN2CCCC(OC(c3ccccc3)c3ccccc3)C2)c1O.O=C(O)C(F)(F)F (stereo not given)
Inhibition [1]: 90% | Inhibition [2]: 73% | Inhibition [3]: 19%

Oc1cc(NC[C@@H]2CCC[C@@H]2NCc2ccc(Cl)c(Cl)c2)nc2ccccc12
Inhibition [1]: 100% | Inhibition [2]: 75% | Inhibition [3]: 9%

COc1ccc2ccccc2c1C=NN=c1cc(C)[nH]c2c(C)cccc12
Inhibition [1]: 100% | Inhibition [2]: 94% | Inhibition [3]: 0%

Cc1ccccc1C1CCN(C2CCC(NC(=O)/C=C/c3c(F)ccc(F)c3F)CC2)CC1 (stereo not given)
Inhibition [1]: 82% | Inhibition [2]: 33% | Inhibition [3]: 37%

Nc1cccc(CNCc2ccc(-c3cccc(-c4nc5ccccc5[nH]4)c3)cc2)c1.O=C(O)C(F)(F)F
Inhibition [1]: 100% | Inhibition [2]: 78% | Inhibition [3]: 12%

Nc1ccc2[nH]cc(C3CCN(CC4CCN(C(=O)/C=C/c5ccc(Cl)c(Cl)c5)CC4)CC3)c2n1
Inhibition [1]: 99% | Inhibition [2]: 97% | Inhibition [3]: 53%

OC[C@H]1CCCN1CC#Cc1cc2c(Nc3ccc(OCc4cccc(F)c4)c(Cl)c3)ncnc2s1
Inhibition [1]: 89% | Inhibition [2]: 6% | Inhibition [3]: 13%

CC(C)N1CCN(c2ccc(OCCCCN3CCN(c4cccc(Cl)c4Cl)CC3)cc2Cl)CC1.Cl
Inhibition [1]: 89% | Inhibition [2]: 34% | Inhibition [3]: 63%

Oc1ccc(CCNc2nc(N/N=C/C=C/c3ccc(Cl)cc3)nc(N3CCNCC3)n2)cc1
Inhibition [1]: 98% | Inhibition [2]: 52% | Inhibition [3]: 17%

Cl.Nc1c2c(nc3ccc(NC(=O)c4ccc([N+](=O)[O-])cc4)cc13)CCCC2
Inhibition [1]: 100% | Inhibition [2]: 72% | Inhibition [3]: 19%

CC1CCN(CC[C@H]2CCCN2S(=O)(=O)c2cccc(NC(=O)Nc3ccc(C(F)(F)F)cc3)c2)CC1
Inhibition [1]: 100% | Inhibition [2]: 41% | Inhibition [3]: 12%

Cl.Nc1c(C(=O)NCCCCN2CCN(c3nsc4ccccc34)CC2)sc2ccccc12
Inhibition [1]: 86% | Inhibition [2]: 0% | Inhibition [3]: 26%

COc1ccc2nc(C)cc(N/N=C/c3cccc([N+](=O)[O-])c3)c2c1
Inhibition [1]: 100% | Inhibition [2]: 97% | Inhibition [3]: 6%

CC(C)N1CCN(C(=O)c2ccc(CN(C)CCCN3CCN(c4cccc(Cl)c4Cl)CC3)s2)CC1.Cl
Inhibition [1]: 94% | Inhibition [2]: 35% | Inhibition [3]: 74%

Clc1ncnc2scc(-c3ccc(Br)cc3)c12
Inhibition [1]: 95% | Inhibition [2]: 96% | Inhibition [3]: 0%

O=C(/C=C/c1ccc(Cl)c(Cl)c1)NCCCCCN1CCCC(C(=O)Nc2ccc(Cl)cc2)C1 (stereo not given)
Inhibition [1]: 98% | Inhibition [2]: 0% | Inhibition [3]: 35%
